From PubChem BioAssay (NCATS)
Results filed as inconclusive are left out. Activity calls are given as the source filed them. Calls follow the shape of the dose curve; as a rule, active = well fitted curve in the direction sought with a large enough effect; inconclusive = small, poorly fitted or top-dose-only effect, or another doubt; inactive = no such curve, though single readings can be large; an effect the other way counts as inactive or inconclusive.

Columns and labels:
[1] = Quantitative High-Throughput drug screen in 47 multiple myeloma cell lines against the NCATS MIPE library collection: NCIH929_DSMZ cell viability assay (AID 1918978); also: nearly all actives have a fitted effect of over 35% in size; also: potency is read from the fitted curve at half-maximal effect
Method in brief: (§1)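 Cells were exposed to library compounds for 48 hours, after which ATP was measured by CellTiter-Glo. Signal was taken as median relative luminescence units.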

[2] = Quantitative High-Throughput drug screen in 47 multiple myeloma cell lines against the NCATS MIPE library collection: OCIMY1_PLB cell viability assay (AID 1918979);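 also: 100% = DMSO-only wells and 0% = cell-free media-only wells; nearly all actives have a fitted effect of over 35% in size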
Method in brief: as §1

[3] = Quantitative High-Throughput drug screen in 47 multiple myeloma cell lines against the NCATS MIPE library collection: MM1R_ATCC cell viability assay (AID 1918981); also: nearly all actives have a fitted effect of over 35% in size; also: potency is read from the fitted curve at half-maximal effect
Method in brief: as §1

[4] = Quantitative High-Throughput drug screen in 47 multiple myeloma cell lines against the NCATS MIPE library collection: LP1_DSMZ cell viability assay (AID 1918982); also: nearly all actives have a fitted effect of over 35% in size; also: potency is read from the fitted curve at half-maximal effect
Method in brief: as §1

[5] = Quantitative High-Throughput drug screen in 47 multiple myeloma cell lines against the NCATS MIPE library collection: KMS28PE_JCRB cell viability assay (AID 1918983); also: nearly all actives have a fitted effect of over 35% in size; also: potency is read from the fitted curve at half-maximal effect
Method in brief: as §1

[6] = Quantitative High-Throughput drug screen in 47 multiple myeloma cell lines against the NCATS MIPE library collection: OCIMY7_PLB cell viability assay (AID 1918987); conditions: OCI-MY7 myeloma viability, CellTiter-Glo ATP, 48 h; viability (% of DMSO): at 45.8 µM (top of the series); also: nearly all actives have a fitted effect of over 65% in size; also: potency is read from the fitted curve at half-maximal effect
Method in brief: as §1

[7] = Quantitative High-Throughput drug screen in 47 multiple myeloma cell lines against the NCATS MIPE library collection: U266_ATCC cell viability assay (AID 1919864); also: nearly all actives have a fitted effect of over 35% in size; also: potency is read from the fitted curve at half-maximal effect;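 as to viability (% of DMSO control): 0% = media-only wells without cells and 100% = DMSO-only wells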
Method in brief: as §1

[8] = Quantitative High-Throughput drug screen in 47 multiple myeloma cell lines against the NCATS MIPE library collection: XG6_PLB cell viability assay (AID 1919865); also: nearly all actives have a fitted effect of over 40% in size; also: potency is read from the fitted curve at half-maximal effect
Method in brief: as §1

[9] = Quantitative High-Throughput drug screen in 47 multiple myeloma cell lines against the NCATS MIPE library collection: UTMC2_PLB cell viability assay (AID 1919868); conditions: CellTiter-Glo ATP luminescence, 48 h; viability (% of DMSO control): at 45.8 µM (top of the series); also: nearly all actives have a fitted effect of over 55% in size; also: potency is read from the fitted curve at half-maximal effect;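 as to viability (% of DMSO control): 100% = DMSO-only wells and 0% = media-only wells without cells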
Method in brief: as §1

[10] = Quantitative High-Throughput drug screen in 47 multiple myeloma cell lines against the NCATS MIPE library collection: PE2_PLB cell viability assay (AID 1919869); also: nearly all actives have a fitted effect of over 35% in size; also: potency is read from the fitted curve at half-maximal effect
Method in brief: as §1

[11] = Quantitative High-Throughput drug screen in 47 multiple myeloma cell lines against the NCATS MIPE library collection: PCM6_Riken cell viability assay (AID 1919870); also: nearly all actives have a fitted effect of over 30% in size; also: potency is read from the fitted curve at half-maximal effect
Method in brief: as §1

[12] = Quantitative High-Throughput drug screen in 47 multiple myeloma cell lines against the NCATS MIPE library collection: L363_DSMZ cell viability assay (AID 1918984); also: nearly all actives have a fitted effect of over 40% in size; also: potency is read from the fitted curve at half-maximal effect
Method in brief: as §1

[13] = Quantitative High-Throughput drug screen in 47 multiple myeloma cell lines against the NCATS MIPE library collection: OPM1_PLB cell viability assay (AID 1918989); also: nearly all actives have a fitted effect of over 40% in size; also: potency is read from the fitted curve at half-maximal effect
Method in brief: as §1

[14] = Quantitative High-Throughput drug screen in 47 multiple myeloma cell lines against the NCATS MIPE library collection: SKMM1_PLB cell viability assay (AID 1919863); conditions: SKMM1 myeloma viability, CellTiter-Glo ATP, 48 h; viability: stronger effect = lower value; also: nearly all actives have a fitted effect of over 35% in size; also: potency is read from the fitted curve at half-maximal effect
Method in brief: as §1

[15] = Quantitative High-Throughput drug screen in 47 multiple myeloma cell lines against the NCATS MIPE library collection: XG1_PLB cell viability assay (AID 1919866); also: nearly all actives have a fitted effect of over 35% in size; also: potency is read from the fitted curve at half-maximal effect
Method in brief: as §1

[16] = Quantitative High-Throughput drug screen in 47 multiple myeloma cell lines against the NCATS MIPE library collection: RPMI8226_ATCC cell viability assay (AID 1919871); also: nearly all actives have a fitted effect of over 30% in size; also: potency is read from the fitted curve at half-maximal effect
Method in brief: as §1

[17] = Quantitative High-Throughput drug screen in 47 multiple myeloma cell lines against the NCATS MIPE library collection: KMS34_JCRB cell viability assay (AID 1918985); also: nearly all actives have a fitted effect of over 40% in size; also: potency is read from the fitted curve at half-maximal effect
Method in brief: as §1

[18] = Quantitative High-Throughput drug screen in 47 multiple myeloma cell lines against the NCATS MIPE library collection: OCIMY5_PLB cell viability assay (AID 1918988); also: nearly all actives have a fitted effect of over 65% in size; also: potency is read from the fitted curve at half-maximal effect
Method in brief: as §1

[19] = Quantitative High-Throughput drug screen in 47 multiple myeloma cell lines against the NCATS MIPE library collection: VP6_DJ cell viability assay (AID 1919867)
Method in brief: as §1

[20] = Quantitative High-Throughput drug screen in 47 multiple myeloma cell lines against the NCATS MIPE library collection: MM1S_ATCC cell viability assay (AID 1918980); also: potency is read from the fitted curve at half-maximal effect; nearly all actives have a fitted effect of over 45% in size
Method in brief: as §1

O=C(NC1CCOCC1)c1ccc(-c2cc(-c3cn[nH]c3-c3ccccn3)ccn2)cc1
active: Potency [3] 14.8 µM | Potency [4] 14.8 µM
inactive: Potency [1] | Potency [2] | Potency [5] | Potency [6] | Potency [7] | Potency [8] | Potency [9] | Potency [10] | Potency [11]

N#CC(=C(N)Sc1ccccc1N)C(C#N)=C(N)Sc1ccccc1N
inactive: Potency [2]
active: Potency [1] 14.8 µM | Potency [3] 1.18 µM | Potency [12] 10.5 µM | Potency [6] 0.662 µM | Potency [13] 20.9 µM | Potency [14] 1.32 µM | Potency [7] 5.26 µM | Potency [8] 14.8 µM | Potency [15] 9.35 µM | Potency [9] 8.33 µM | Potency [10] 18.7 µM | Potency [16] 10.5 µM

O=C(Nc1ccccc1Br)N[C@@H]1CCN(c2ccc(C(F)(F)F)cn2)C1
inactive: Potency [1] | Potency [2] | Potency [12] | Potency [17]
active: Potency [8] 23.5 µM | Potency [10] 18.7 µM

CCc1ccc(C=C2SC(=S)NC2=O)cc1
inactive: Potency [1] | Potency [2] | Potency [4] | Potency [5] | Potency [18] | Potency [13]

COc1ccc(Cc2ccc(NC(N)=O)cc2)cc1-c1cccc(Cl)c1
inactive: Potency [2] | Potency [5] | Potency [17] | Potency [15] | Potency [10]
active: Potency [1] 16.6 µM | Potency [7] 8.33 µM

CC1(C)CCC[C@@]2(C)[C@@H]1CC[C@@]1(C)OC(=O)C[C@H]21
active: Potency [18] 23.5 µM | Potency [14] 8.33 µM
inactive: Potency [1] | Potency [2] | Potency [4] | Potency [5] | Potency [13] | Potency [8] | Potency [15] | Potency [10] | Potency [11]

CC(C)C(C)C=CC(C)C1CCC2C3=CC=C4CC(O)CCC4(C)C3CCC21C (configuration not stated)
inactive: Potency [1] | Potency [2] | Potency [4] | Potency [12] | viability [14] 135% | Potency [8] | Potency [9] | Potency [10] | Potency [11]
active: Potency [5] 16.6 µM | Potency [18] 23.5 µM

COc1ccc2c(Oc3ccc(NC(=O)c4c(C)n(CC(C)(C)O)n(-c5ccccc5)c4=O)nc3)ccnc2c1
inactive: Potency [1] | Potency [2] | Potency [3] | Potency [13] | Potency [7]
active: Potency [18] 26.4 µM

COc1ccc2cccc(CCNC(C)=O)c2c1
inactive: Potency [1] | Potency [2] | Potency [3] | Potency [4] | Potency [5] | Potency [12] | Potency [6] | viability [14] 129% | Potency [8] | Potency [15] | Potency [10] | Potency [11] | Potency [16]

Cc1ccn(-c2ccc(-c3ncco3)cc2)c(=O)c1-c1ccc2nc(N)ncc2c1
inactive: Potency [1] | Potency [2] | Potency [4] | Potency [5] | viability [14] 99.5% | Potency [16]
active: Potency [6] 0.935 µM | Potency [13] 3.72 µM | Potency [15] 3.72 µM | Potency [19] 1.66 µM | Potency [10] 4.69 µM

CN1CCN(CCOc2cc(OC3CCOCC3)c3c(Nc4c(Cl)ccc5c4OCO5)ncnc3c2)CC1
active: Potency [1] 18.7 µM | Potency [12] 14.8 µM | Potency [6] 18.7 µM | Potency [18] 18.7 µM | Potency [13] 20.9 µM | Potency [8] 5.26 µM | Potency [15] 18.7 µM | Potency [10] 23.5 µM | Potency [11] 9.35 µM
inactive: Potency [2]

C[N+]1(C)[C@@H]2CC(OC(=O)[C@H](CO)c3ccccc3)C[C@H]1[C@H]1O[C@@H]12 (some centres not stated)
active: Potency [8] 23.5 µM
inactive: Potency [1] | Potency [2] | Potency [3] | Potency [4] | Potency [5] | Potency [12] | Potency [17] | Potency [13] | Potency [9] | Potency [11]

O=c1c(O)c(-c2ccc(O)cc2)oc2cc(O)cc(O)c12
inactive: Potency [2]
active: Potency [1] 9.35 µM | Potency [20] 18.7 µM | Potency [6] 14.8 µM | Potency [18] 26.4 µM | Potency [8] 14.8 µM | Potency [15] 16.6 µM | Potency [19] 16.6 µM | Potency [11] 18.7 µM

COc1cc(O)c2c(c1)C(=O)c1cc(C)cc(O)c1C2=O
inactive: Potency [1] | Potency [2] | Potency [4] | Potency [12] | viability [14] 131% | Potency [8] | Potency [15] | Potency [10] | Potency [11] | Potency [16]

CCC(=O)O[C@]1(C(=O)CO)CC[C@H]2[C@@H]3CCC4=CC(=O)CC[C@]4(C)[C@@H]3CC[C@@]21C
inactive: Potency [1] | Potency [2] | Potency [5] | Potency [13] | viability [14] 108% | Potency [7] | Potency [9] | Potency [10] | Potency [16]
active: Potency [4] 5.26 µM | Potency [17] 0.0017 µM | Potency [19] 10.5 µM
